For 67 compounds, manual score results are on record in PubChem BioAssay AID623911 (Vanderbilt High Throughput Screening Facility, 2012).

About 770 (37%) of roughly 2,100 compounds were called active.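 The calls were made as follows: active = by-eye trace score of 1 for enhancers or -1 for inhibitors, so actives lie on both sides (some results past the limit were not filed as active); inactive = score 0, or 3 fluorescent, or 4 baseline rise.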 The list shows a part of the results.

G protein-activated inward rectifier potassium channel 2 (Homo sapiens) + G protein-activated inward rectifier potassium channel 1 (Homo sapiens), sequence (P48051 whole entry, looked up): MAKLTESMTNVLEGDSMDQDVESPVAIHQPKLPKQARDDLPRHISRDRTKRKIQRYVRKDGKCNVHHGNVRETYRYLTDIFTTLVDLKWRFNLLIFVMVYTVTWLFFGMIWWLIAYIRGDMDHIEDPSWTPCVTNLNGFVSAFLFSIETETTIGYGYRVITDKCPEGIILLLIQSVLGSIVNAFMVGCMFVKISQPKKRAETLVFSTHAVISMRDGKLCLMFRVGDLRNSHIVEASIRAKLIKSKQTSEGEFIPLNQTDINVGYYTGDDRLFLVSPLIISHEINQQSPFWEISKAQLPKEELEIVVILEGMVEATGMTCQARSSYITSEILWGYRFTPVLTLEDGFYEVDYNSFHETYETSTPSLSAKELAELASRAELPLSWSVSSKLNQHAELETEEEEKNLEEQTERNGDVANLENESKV
G protein-activated inward rectifier potassium channel 2 (Homo sapiens) + G protein-activated inward rectifier potassium channel 1 (Homo sapiens), sequence (P48549 whole entry, looked up): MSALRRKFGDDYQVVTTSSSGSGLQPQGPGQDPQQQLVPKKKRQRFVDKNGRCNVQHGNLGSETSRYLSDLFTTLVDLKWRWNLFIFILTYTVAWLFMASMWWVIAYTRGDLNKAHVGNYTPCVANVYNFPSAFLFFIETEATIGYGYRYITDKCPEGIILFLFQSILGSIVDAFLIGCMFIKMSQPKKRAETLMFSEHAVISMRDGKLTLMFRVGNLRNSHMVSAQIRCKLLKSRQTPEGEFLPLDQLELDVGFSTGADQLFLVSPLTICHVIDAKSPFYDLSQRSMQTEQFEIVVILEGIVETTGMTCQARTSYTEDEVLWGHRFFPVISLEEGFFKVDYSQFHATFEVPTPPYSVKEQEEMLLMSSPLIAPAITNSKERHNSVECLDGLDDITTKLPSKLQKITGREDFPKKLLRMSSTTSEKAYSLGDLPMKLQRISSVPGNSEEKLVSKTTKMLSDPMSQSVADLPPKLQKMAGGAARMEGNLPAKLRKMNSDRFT

This experiment addresses G protein-activated inward rectifier potassium channel 2 (Homo sapiens) + G protein-activated inward rectifier potassium channel 1 (Homo sapiens) (UniProt P48051+P48549). Description: GIRK1/2 thallium flux modulators, retest, confirmation, cell-based, HEK293 rmGlu8/hGIRK1/2, FluoZin-2 (AID 623911). The note with it: HEK293 rmGlu8/hGIRK1/2, thallium flux FluoZin-2; actives lie on both sides; glutamate co-added at its EC20 level.
For the compound `Cc1ccccc1N=Nc1ccc(O)c2ncccc12`, the manual score was 0 (inactive).

`Cc1ccc(OCC(=O)NC(=S)Nc2cccc(C)n2)cc1`: the manual score is 0 (inactive). The same measure for `C=CCN(CC=C)C(=S)NC(=O)c1ccc(-c2ccccc2)cc1`: 1 (active); for `CCc1ccc(/C=c2\s/c(=C\C(=O)C(C)(C)C)[nH]c2=O)cc1`: 0 (inactive). On to `C=CCNC(=O)C1CC(=O)N(c2ccc(OCC(=O)Nc3ccccc3)cc2)C1` (configuration not stated), for which the manual score is 0 (inactive).

Consider `O=C(CCCCn1c(=O)c2ccccc2n(CC(=O)NC2CCCC2)c1=O)NCc1ccco1`, for which the manual score was 0 (inactive). For `CCOC(=O)C1=C(C)N=C2SCCC(=O)N2C1c1sccc1C` (configuration not stated), the manual score was 0 (inactive).

On to `CCc1ccc2c(c1)C1(NN=C(c3ccc(C)cc3)S1)C(=O)N2` (configuration not stated), for which the manual score is 0 (inactive). Consider `CCc1ccc(C(=O)OCC(=O)Nc2cccc(S(=O)(=O)NC3=NCCCCC3)c2)cc1`, for which the manual score was 1 (active). The same measure for `Cc1cccc(-c2nc(CN3CCCC(C(=O)NC4CCCCC4)C3)c(C)o2)c1` (configuration not stated): -1 (active); for `Cc1sc2ncnc(N(C)Cc3cccs3)c2c1C`: -1 (active). In the case of `N[C@@H](Cc1ccccc1)c1nnc(SCc2ccccc2F)o1`, the manual score was 0 (inactive). Take `O=C(NCCCn1ccnc1)Nc1ccc(Cl)c(Cl)c1`: the manual score is 0 (inactive). As for `CCOC(=O)CSc1cc(CSc2ccccc2)nc(-c2ccccc2)n1`, the manual score is 0 (inactive).

As to `COc1ccc(OC)c(-c2c3cc(O)c(=O)cc-3oc3cc(O)c(O)cc23)c1`, the manual score is 0 (inactive). For the compound `O=C(/C=C/c1ccc(Cl)cc1)NC(=S)NN1CCCCC1c1cccnc1` (configuration not stated), the manual score is 0 (inactive).

On to `O=C(Nc1nnc(-c2ccc(Cl)cc2)o1)c1ccccc1Br`, for which the manual score was 1 (active). For the compound `Fc1ccc(/C=N/n2c(-c3cccs3)n[nH]c2=S)cc1`, the manual score is 1 (active). Consider `Cc1ccc(NC(=O)COc2cccnc2[N+](=O)[O-])cc1S(=O)(=O)N1CCCCC1`, for which the manual score is 1 (active). In the case of `Cc1ccc(C(=O)N/N=C(/CC(=O)c2cccs2)C(F)(F)F)cc1` it was 1 (active); in that of `COC(=O)c1sc(NC(=S)NC(=O)c2ccccc2Cl)nc1C`, 1 (active); in that of `COc1ccc(NC(=S)NC(NC(=O)/C=C/c2ccccc2)C(Cl)(Cl)Cl)cc1` (configuration not stated), 1 (active).

In the case of `COC(=O)C1=NN(C(=O)c2ccc(Cl)cc2)C(O)(c2ccccc2)C1` (configuration not stated), the manual score is 1 (active). For `N#CC(C#N)=C1C=C2C=C(N3CCCCCC3)CCC2CC1` (configuration not stated), the manual score was 3 (inactive). In the case of `O=C(NC(=S)N1CCN(c2ccc(F)cc2)CC1)C12CC3CC(CC(C3)C1)C2` it was 0 (inactive); in that of `CC1(c2ccccc2)CC(C)(C)N2C(=O)/C(=C3\SC(=S)NC3=O)c3cccc1c32` (configuration not stated), 0 (inactive). In the case of `CCN(CC)c1cnn(C/C(=N\OC)c2ccc(Cl)cc2)c(=O)c1Br`, the manual score was -1 (active). As to `O=C(NC(=S)N1CCN(c2ccc(Cl)cc2[N+](=O)[O-])CC1)c1ccco1`, the manual score was 1 (active). Turning to `O=C(NC(=S)N(CCCCO)C1CCCCC1)c1sc2ccccc2c1Cl`, the manual score was 1 (active). As to `Oc1[nH]c2c(Cl)cc(Cl)cc2c1N=NC(=S)NCC1CCCO1` (configuration not stated), the manual score is 1 (active). Consider `O=C(c1ccc(CS(=O)(=O)c2ccc(Br)cc2)o1)N1CCN(c2ncccn2)CC1`, for which the manual score was 0 (inactive). With `C=CCn1c(O)c(N=NC(=O)OC(C)(C)C)c2ccccc21`, the manual score is 1 (active). For the compound `COc1ccc(Cn2nnnc2C(c2ccc(F)cc2)N2CCN(C3CCCC3)CC2)cc1` (configuration not stated), the manual score is -1 (active). Regarding `CCN(CC)CCN1C(=O)c2oc3ccccc3c(=O)c2C1c1ccccc1` (configuration not stated), the manual score was 0 (inactive).

In the case of `Cc1c(C(=O)N2CCc3ccccc32)oc2c1C(=O)CC(C)(C)C2`, the manual score was 0 (inactive).

With `O=C(NC(=S)NCc1ccc(-c2nc3ccccc3s2)cc1)c1ccco1`, the manual score is 0 (inactive). Take `CCCCCNc1nc(-c2ccccc2)cs1`: the manual score is 0 (inactive). Turning to `CC1CCC/C(=N\NC(=O)COc2ccc(Cl)cc2Cl)C1` (configuration not stated), the manual score is 1 (active). On to `CC1CN(C(=O)C2CCCCC2)C(C)CN1C(=O)C1CCCCC1` (configuration not stated), for which the manual score was 0 (inactive). On to `O=C1c2ccccc2C(Nc2ccc3c(c2)OCCO3)N1Cc1ccccc1` (configuration not stated), for which the manual score is -1 (active).

On to `O=C(NNC(=O)c1sccc1-n1cccc1)c1ccc(Cl)cc1`, for which the manual score was 1 (active).

Regarding `CC1CC(C)CN(Cc2nc(N)nc(Nc3ccc4ccccc4c3)n2)C1` (configuration not stated), the manual score was 0 (inactive). For `O=c1c2c(nc3c(-c4ccc(Cl)cc4)c[nH]n13)CCCC2`, the manual score was 0 (inactive). Turning to `O=C(Oc1ccccc1C(=S)N1CCCCC1)c1cc([N+](=O)[O-])cc([N+](=O)[O-])c1`, the manual score was -1 (active). Regarding `COc1cccc2sc(Nc3nc(-c4ccccn4)cs3)nc12`, the manual score is 1 (active).

For `COc1ccc(/C=C/c2nc3sc4c(c3c(=O)o2)CCC4)cc1`, the manual score is 3 (inactive). `Cc1ccccc1N=Nc1c(C)[nH]n(C(N)=S)c1=O`: the manual score is 1 (active).

With `O=C(Cn1c(=O)[nH]c2ccsc2c1=O)NC1CCCCCC1`, the manual score is 0 (inactive). In the case of `COc1ccc(C(C)n2c(C)c3c(C)nnc(C)c3c2C)cc1` (configuration not stated) it was -1 (active); in that of `COc1cc(NC(=O)CS(=O)(=O)c2ccc(C)cc2)cc(OC)c1OC`, 0 (inactive); in that of `O=C(C[n+]1cc(-c2ccccc2)n2c1CCC2)OCc1ccccc1`, 0 (inactive). Take `O=C(NNS(=O)(=O)c1ccccc1F)c1cccc(S(=O)(=O)N2CCOCC2)c1`: the manual score was 0 (inactive). Regarding `COc1ccc(-c2nnc(NC(=O)c3ccc(S(=O)(=O)N4COCC4(C)C)cc3)o2)cc1`, the manual score was 1 (active). On to `COc1ccccc1NC(=O)C(=O)NNC(=O)c1ccco1`, for which the manual score was 1 (active). `COCCCNc1c2c3c(cccc3[nH]c1=O)C(=O)c1ccccc1-2`: the manual score was 3 (inactive).

Take `COc1ccc(OC)c(Nc2ncnc3c2cnn3-c2cccc(C)c2)c1`: the manual score is 0 (inactive). Turning to `COc1ccc2nc(/N=C/c3c(C)[nH]n(-c4ccc(C)cc4)c3=O)sc2c1`, the manual score is 1 (active). `Cc1cc(C)nc(N2CCCC(C(=O)NCCc3ccc(F)cc3)C2)n1` (configuration not stated): the manual score is 0 (inactive).

`Cc1sccc1C1C(C#N)=C(N)SC(N)=C1C#N`: the manual score was 0 (inactive).

`CC(C)Oc1ccccc1C1Nc2ccccc2C(=O)N1c1ccc2c(c1)OCCO2` (configuration not stated): the manual score was 0 (inactive).

For `S=C1Nc2cc(Cl)ccc2Sc2ccccc21`, the manual score is 0.5 (inactive).

Turning to `COCCn1nnnc1C(c1ccccc1)N1CCN(c2ccccc2)CC1` (configuration not stated), the manual score is 0 (inactive). Regarding `CCCn1nc2cc(C(=O)NCCc3ccc(C)cc3)ccc2c1OCC`, the manual score was 0 (inactive).

Consider `Fc1cc(F)c2nc(Nc3nc4c(F)cccc4s3)sc2c1`, for which the manual score is 0.5 (inactive).

With `CC(C)(C)c1ccc(SCC(N)=O)cc1`, the manual score was 0 (inactive). The same measure for `O=C(CSc1ccc(-c2ccco2)nn1)c1ccccc1`: 0 (inactive); for `CCn1c(=O)c(C(=O)NCCCO)c(O)c2ccccc21`: 0 (inactive).
